Results as given in the supplement of paper PMC13380429.

System: Vero E6 infected with SARS-CoV-2
Experiment: inhibition of SARS-CoV-2 cytopathic effect; higher = more antiviral protection, active = above 15
Details: 48 h

Measured: inhibition of SARS-CoV-2 cytopathic effect

CC(=O)O[C@]1(C(C)=O)CC[C@H]2[C@@H]3CCC4=CC(=O)CCC4=C3[C@@H](c3ccc(N(C)C)cc3)C[C@@]21C [Ulipristal acetate]
inactive: 1 nM 4.79% | 8.33 nM 2.62% | 100 nM 1.8% | 833.33 nM 7.36% | 10000 nM 12.9%

N=C(N)NC(=N)Nc1ccccc1 [1-phenylbiguanide]
inactive: 1 nM -1.07% | 8.33 nM -0.09% | 100 nM 0.97% | 833.33 nM 1.34% | 10000 nM -1.5%

CC(C)NC[C@@H](C(=O)N1CCN(c2ncnc3c2[C@H](C)C[C@H]3O)CC1)c1ccc(Cl)cc1
inactive: 1 nM -0.34% | 8.33 nM -0.39% | 100 nM -0.29% | 833.33 nM 2.69% | 10000 nM 1.98%

O=c1[nH]c2ccccc2n1CCCN1CCC(n2c(=O)[nH]c3cc(Cl)ccc32)CC1 [domperidone]
inactive: 1 nM 0.36% | 8.33 nM -0.12% | 100 nM 1.41% | 833.33 nM 2.23% | 10000 nM -3.31%

O=C(O)c1cc(O)c2ccc(Cl)cc2n1 [7-chlorokynurenic-acid]
inactive: 1 nM 1.64% | 8.33 nM 1.28% | 100 nM 1.02% | 833.33 nM 1.24% | 10000 nM 1.89%

CO[C@@H]1[C@@H](O[C@@H]2O[C@H](C)[C@@H](O[C@H]3C[C@@](C)(O)[C@@H](OC(=O)CC(C)C)[C@H](C)O3)[C@H](N(C)C)[C@H]2O)[C@@H](CC=O)C[C@@H](C)[C@@H](O)/C=C/C=C/C[C@@H](C)OC(=O)C[C@H]1OC(C)=O [josamycin]
inactive: 1 nM 2.65% | 8.33 nM 0.07% | 100 nM -2.91% | 833.33 nM -1.73% | 10000 nM -7.02%

COc1ccc(-c2ccc3cc(C(=O)O)ccc3c2)cc1C12CC3CC(CC(C3)C1)C2 [adapalene]
inactive: 1 nM -0.05% | 8.33 nM -0.29% | 100 nM 2.4% | 833.33 nM 2.31% | 10000 nM 3.12%

Cc1ccc(C(C)C)c(O)c1 [thymol]
inactive: 1 nM 2.55% | 8.33 nM -2.55% | 100 nM -2.75% | 833.33 nM -1.48% | 10000 nM -1.32%

C=C1C[C@]23C[C@@]1(O)CC[C@H]2[C@@]12C=C[C@H](O)[C@@](C)(C(=O)O1)[C@H]2[C@@H]3C(=O)O
inactive: 1 nM 0.13% | 8.33 nM 0.82% | 100 nM 1.4% | 833.33 nM 2.17% | 10000 nM -0.14%

CC(C)n1c(=O)n(C(=O)N[C@H]2C[C@H]3CC[C@@H](C2)N3C)c2ccccc21
inactive: 1 nM 3% | 8.33 nM 1.63% | 100 nM -0.05% | 833.33 nM -0.36% | 10000 nM -2.53%

CCC[C@H](NC(=O)[C@@H]1[C@H]2CCC[C@H]2CN1C(=O)[C@@H](NC(=O)[C@@H](NC(=O)c1cnccn1)C1CCCCC1)C(C)(C)C)C(=O)C(=O)NC1CC1 [telaprevir]
inactive: 1 nM 0.02% | 8.33 nM -0.75% | 100 nM 0.71% | 833.33 nM 5.12% | 10000 nM -2.66%

CCN1CCCC(OC(=O)C(c2ccccc2)c2ccccc2)C1 (stereo not given) [piperidolate]
inactive: 1 nM -8.23% | 8.33 nM -7.13% | 100 nM -7.85% | 833.33 nM -6.63% | 10000 nM -10.7%

CC(C)c1noc(N2CCC(COc3ccc(-c4ccc(S(C)(=O)=O)cc4)nc3)CC2)n1
inactive: 1 nM -1.46% | 8.33 nM -1.84% | 100 nM -1.48% | 833.33 nM -0.49% | 10000 nM -0.23%

O=C(NCCCN1CCOCC1)c1cnn2c(-c3ccccc3)cc(-c3ccccc3)nc12 [reversan]
inactive: 1 nM 12.1% | 8.33 nM 0.65% | 100 nM 1.42% | 833.33 nM 0.17% | 10000 nM -6.41%

CC(C)N1CCN(c2ccc(OCC3COC(Cn4cncn4)(c4ccc(Cl)cc4Cl)O3)cc2)CC1 (stereo not given) [terconazole]
inactive: 1 nM 1.55% | 8.33 nM 0.07% | 100 nM 4.2% | 833.33 nM -1.24% | 10000 nM 11.5%

CC(=O)OC[C@H]1O[C@@H]([S-])[C@H](OC(C)=O)[C@@H](OC(C)=O)[C@@H]1OC(C)=O.CCP(CC)CC.[Au+] [auranofin]
inactive: 1 nM 3.21% | 8.33 nM 4.4% | 100 nM 7.71% | 10000 nM -21.1%
active: 833.33 nM 18.4%
